Read-out in experiment [1]: Matrix Metallopeptidase 1 (MMP1), MMP1 (gene 4312)
Nature of the experiment: BSK_BE3C_MMP1: BioMAP Diversity Plus: BE3C Assay for Matrix Metallopeptidase 1 (MMP1) Biomarker Activity (AID 2283024). As to conditions: primary human bronchial epithelial cells; actives raise or lower the signal. A digest of the protocol: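 Human primary bronchial epithelial cells (BE3C system) dosed for 24 h; MMP-1 quantified by ELISA. Bidirectional fit against DMSO; cytotoxicity tracked in parallel cultures by SRB total-protein staining.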

Experiment [2] in a line: BSK_3C_Vis: BioMAP Diversity Plus: 3C Assay for Morphology Visualization (AID 2283025).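 Also: fitted both ways so gain or loss versus DMSO counts.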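 As to AC50: light microscopy image of cell morphology used as background control.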 As to conditions: primary human endothelial cells (HUVEC). Summed up: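 Human umbilical vein endothelial cell morphology was inspected by light microscopy 24 h after chemical dosing; scored bidirectionally relative to DMSO.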
Read-out in experiment [3]: Pselectin, SELP (gene 6403)
Description: BSK_4H_Pselectin: BioMAP Diversity Plus: 4H Assay for Pselectin Biomarker Activity (AID 2283026). The note with it: primary human endothelial cells (HUVEC); actives raise or lower the signal. Summed up:
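Primary human umbilical vein endothelial cells were treated 24 h, and cell-surface P-selectin was then quantified by ELISA. Bidirectional fit versus DMSO; cytotoxicity checked in parallel cultures by SRB total-protein staining.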

The nature of experiment [4]: BSK_4H_SRB: Viability Assessment in the BioMAP Diversity Plus: 4H Assay (AID 2283027).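 Also: cells exposed to compound for 24 h before staining.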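 As to AC50: curves fitted both ways versus DMSO so AC50 may be loss or gain.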 As to conditions: primary human endothelial cells (HUVEC). A digest of the protocol:
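Human umbilical vein endothelial cells were dosed with chemical and, after 24 h, fixed with 10% TCA, stained with 0.1% sulforhodamine B, and read at 560 nm to give total protein as a cytotoxicity measure. Bidirectional fitting relative to DMSO control.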

Read-out in experiment [5]: Thrombomodulin, THBD (gene 7056)
Nature of the experiment: BSK_3C_Thrombomodulin: BioMAP Diversity Plus: 3C Assay for Thrombomodulin Biomarker Activity (AID 2283029). The note with it: primary human endothelial cells (HUVEC); actives raise or lower the signal. Summed up: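 Human umbilical vein endothelial cells were exposed to chemicals for 24 h; cell-surface thrombomodulin quantified by ELISA, with bidirectional fitting against DMSO baseline.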

Read-out in experiment [6]: Vascular endothelial growth factor receptor 2 (Homo sapiens) (UniProt P35968)
Description: BSK_4H_VEGFRII: BioMAP Diversity Plus: 4H Assay for Vascular endothelial growth factor receptor 2 (VEGFR2) Biomarker Activity (AID 2283031).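 As to AC50: cell-surface VEGFR2 protein level quantified by ELISA.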 As to conditions: primary human endothelial cells (HUVEC); actives raise or lower the signal. Summed up:
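Primary human umbilical vein endothelial cells (4H system), 24 h exposure; cell-surface VEGFR2 measured by ELISA. Bidirectional fitting versus DMSO; cytotoxicity checked in parallel by SRB total-protein staining.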

Read-out in experiment [7]: Human Leukocyte Antigen - DR isotype (HLADR), HLA-DRA (gene 3122)
Nature of the experiment: BSK_BE3C_HLADR: BioMAP Diversity Plus: BE3C Assay for Human Leukocyte Antigen - DR isotype (HLADR) Biomarker Activity (AID 2283032). The note with it: primary human bronchial epithelial cells; actives raise or lower the signal. A digest of the protocol: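 Human primary bronchial epithelial cells (BE3C system) exposed to compound for 24 hours; cell-surface HLA-DR measured by ELISA, fitted bidirectionally relative to DMSO. Total protein by SRB in parallel cultures tracked cytotoxicity.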

Read-out in experiment [8]: Vascular cell adhesion molecule 1 (VCAM1), VCAM1 (gene 7412)
Description: BSK_4H_VCAM1: BioMAP Diversity Plus: 4H Assay for Vascular cell adhesion molecule 1 (VCAM1) Biomarker Activity (AID 2283033). The note with it: primary human endothelial cells (HUVEC); actives raise or lower the signal. A digest of the protocol:
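Primary human umbilical vein endothelial cells, 4H stimulation system, treated for 24 h; cell-surface VCAM-1 quantified by ELISA. Bidirectional fitting against DMSO; cytotoxicity tracked by SRB total-protein staining in parallel cultures.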

Read-out in experiment [9]: Interferon-gamma inducible Protein 10 (IP10), CXCL10 (gene 3627)
Nature of the experiment: BSK_BE3C_IP10: BioMAP Diversity Plus: BE3C Assay for Interferon-gamma inducible Protein 10 (IP10) Biomarker Activity (AID 2283034). As to conditions: primary human bronchial epithelial cells; actives raise or lower the signal. A digest of the protocol:
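Primary human bronchial epithelial cells, with IP-10 measured by ELISA 24 hours after chemical dosing. Bidirectional fit against DMSO; cytotoxicity checked by SRB total protein staining in parallel cultures.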

Read-out in experiment [10]: Monokine induced gamma interferon (MIG), CXCL9 (gene 4283)
Nature of the experiment: BSK_BE3C_MIG: BioMAP Diversity Plus: BE3C Assay for Monokine induced gamma interferon (MIG) Biomarker Activity (AID 2283035). The note with it: primary human bronchial epithelial cells; actives raise or lower the signal. A digest of the protocol: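 ELISA read-out of MIG in human lung bronchial epithelial primary cultures, 24 h post-dosing. Bidirectional curve fit vs DMSO baseline.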

Read-out in experiment [11]: Transforming growth factor beta 1 (TGFb1), TGFB1 (gene 7040)
Nature of the experiment: BSK_BE3C_TGFb1: BioMAP Diversity Plus: BE3C Assay for Transforming growth factor beta 1 (TGFb1) Biomarker Activity (AID 2283036). As to conditions: primary human bronchial epithelial cells; actives raise or lower the signal. A digest of the protocol: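 Primary human bronchial epithelial cells dosed with chemical; TGF-b1 measured by ELISA 24 h after dosing. Bidirectional curve fitting against DMSO negative control; SRB total-protein staining in parallel cultures gauged cytotoxicity.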

Read-out in experiment [12]: Plasminogen activator inhibitor-1 (PAI1), SERPINE1 (gene 5054)
Description: BSK_BE3C_PAI1: BioMAP Diversity Plus: BE3C Assay for Plasminogen activator inhibitor-1 (PAI1) Biomarker Activity (AID 2283037). The note with it: primary human bronchial epithelial cells; actives raise or lower the signal. A digest of the protocol: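 Primary human bronchial epithelial cells (BE3C system) exposed 24 h; PAI-1 quantified by ELISA. Parallel sulforhodamine B staining of total protein flags cytotoxicity. Bidirectional fit versus DMSO.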

Read-out in experiment [13]: urokinase plasminogen activator (uPA), PLAU (gene 5328)
Description: BSK_BE3C_uPA: BioMAP Diversity Plus: BE3C Assay for urokinase plasminogen activator (uPA) Biomarker Activity (AID 2283038).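 As to outcome: uPA protein level quantified by ELISA in cell cultures; uPA read one day after compound addition.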 As to conditions: primary human bronchial epithelial cells; actives raise or lower the signal. Summed up:
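Primary human bronchial epithelial cells, uPA measured by ELISA 24 h after dosing. Bidirectional change relative to DMSO; cytotoxicity checked in parallel cultures by sulforhodamine B total-protein staining.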

Read-out in experiment [14]: Urokinase-type plasminogen activator receptor (uPAR), PLAUR (gene 5329)
Description: BSK_BE3C_uPAR: BioMAP Diversity Plus: BE3C Assay for Urokinase-type plasminogen activator receptor (uPAR) Biomarker Activity (AID 2283039).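 As to outcome: cells exposed to compound for one day before measurement.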 As to conditions: primary human bronchial epithelial cells; actives raise or lower the signal. Summed up: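 Primary human bronchial epithelial cells dosed for 24 h; uPAR quantified by ELISA with bidirectional fitting against DMSO. Overt cytotoxicity assessed in parallel cultures by SRB total-protein staining (0.1% SRB, 560 nm).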

Read-out in experiment [15]: Interleukin-6 (IL6), IL6 (gene 3569)
Nature of the experiment: BSK_CASM3C_IL6: BioMAP Diversity Plus: CASM3C Assay for Interleukin-6 (IL6) Biomarker Activity for (AID 2283040). As to conditions: primary human coronary artery smooth muscle cells; actives raise or lower the signal.

Read-out in experiment [16]: Interleukin-8 (IL8), CXCL8 (gene 3576)
Description: BSK_CASM3C_IL8: BioMAP Diversity Plus: CASM3C Assay for Interleukin-8 (IL8) Biomarker Activity (AID 2283042).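 Also: IL-8 protein level quantified by ELISA.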 As to conditions: primary human coronary artery smooth muscle cells; actives raise or lower the signal.

Read-out in experiment [17]: Human Leukocyte Antigen - DR isotype (HLADR), HLA-DRA (gene 3122)
Description: BSK_CASM3C_HLADR: BioMAP Diversity Plus: CASM3C Assay for Human Leukocyte Antigen - DR isotype (HLADR) Biomarker Activity (AID 2283043).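 Also: cell-surface HLA-DR protein level quantified by ELISA.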 The note with it: primary human coronary artery smooth muscle cells; actives raise or lower the signal.

Read-out in experiment [18]: Urokinase-type plasminogen activator receptor (uPAR), PLAUR (gene 5329)
Nature of the experiment: BSK_4H_uPAR: BioMAP Diversity Plus: 4H Assay for Urokinase-type plasminogen activator receptor (uPAR) Biomarker Activity (AID 2283030). As to conditions: primary human endothelial cells (HUVEC); actives raise or lower the signal. A digest of the protocol:
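Human umbilical vein endothelial cells in the 4H system, 24 h after chemical dosing. Cell-surface uPAR measured by ELISA, fitted in both directions versus DMSO; cytotoxicity checked by SRB total protein in parallel cultures.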

The source made the active and inactive calls. The calls were made as follows: active = hit-call score of the fitted dose curve at least 0.9, where 1 is the maximum; inactive = score below 0.9.

The text below walks through data of PubChem BioAssay (EPA / NIEHS).

Usually AC50 stands for the concentration at which the activity in the assay is half-maximal.

Consider `C=CC(=O)OCCCCCC(C)C`, for which the outcome in experiment [1], in [2], in experiment [3], in experiment [4], in experiment [5] and in experiment [6] was inactive. The outcome in experiment [7], in [8], in [9], in [10], in [11] and in experiment [12] was inactive. The outcome in experiment [13], in experiment [14], in [15], in experiment [16] and in experiment [17] was inactive.

As to `CCOP(=S)(OCC)SCSP(=S)(OCC)OCC`, the outcome in [1], in [2], in experiment [3], in [4], in experiment [5] and in experiment [18] was inactive. In addition, the result in experiment [6], in experiment [7], in [8], in experiment [9], in [10] and in experiment [11] was inactive. Also, the outcome in [12], in experiment [13], in [14], in experiment [15], in experiment [16] and in [17] was inactive.

With `O=C1C2(Cl)C3(Cl)C4(Cl)C(Cl)(Cl)C5(Cl)C3(Cl)C1(Cl)C5(Cl)C24Cl` (centres undefined), the AC50 in [1] was 10.4 µM (active); in experiment [2], 5.21 µM (active); in experiment [3] it was 10.9 µM (active); in experiment [4], 6.58 µM (active); in experiment [6], 5.18 µM (active); in experiment [7], 7.65 µM (active). For the same compound, the AC50 is 8.36 µM (active) in experiment [8]; 7.91 µM (active) in [9]; 9.37 µM (active) in experiment [10]; 5.28 µM (active) in experiment [11]; 8.29 µM (active) in [12]; 5.32 µM (active) in [13]. For the same compound, the AC50 was 6.12 µM (active) in experiment [14], 33.5 µM (active) in experiment [15], 35.6 µM (active) in experiment [16] and 14.9 µM (active) in experiment [17]. For the same compound, the outcome in experiment [5] was inactive.

Regarding `CCSC(C)CC1CC(=O)C(C(CC)=NOC/C=C/Cl)=C(O)C1` (centres undefined), the result in experiment [1], in [2], in [3], in experiment [4], in [5] and in experiment [6] was inactive. Further, the outcome in [7], in experiment [8], in experiment [9], in experiment [10], in experiment [11] and in experiment [12] was inactive. In addition, the outcome in experiment [13], in experiment [14], in experiment [15], in [16] and in [17] was inactive.

Regarding `Oc1cccc2cccnc12`, the AC50 in experiment [1] is 2.73 µM (active); in [3], 5.54 µM (active); in experiment [7] it was 3.53 µM (active); in experiment [8] it was 1.96 µM (active); in [9], 3.88 µM (active); in [10] it was 5.47 µM (active). The half-maximal activity concentration (AC50) was 5.43 µM (active) in experiment [11]; 3.45 µM (active) in experiment [12]; 3.44 µM (active) in [13]; 4.95 µM (active) in experiment [14]; 3.97 µM (active) in experiment [17]. The result in [2], in experiment [4], in experiment [5], in experiment [6], in [15] and in experiment [16] was inactive.

As for `C(=NC1CCCCC1)=NC1CCCCC1`, the AC50 was 36.5 µM (active) in experiment [1]; 37.3 µM (active) in [2]; 5.42 µM (active) in experiment [3]; 5.35 µM (active) in [4]; 20 µM (active) in [7]; 7.64 µM (active) in experiment [8]. Moreover, the AC50 in experiment [9] is 20 µM (active); in experiment [10] it was 36.3 µM (active); in experiment [13] it was 31.8 µM (active); in experiment [14], 20 µM (active); in experiment [15], 36.8 µM (active); in experiment [17], 20 µM (active). Besides, the result in experiment [5], in experiment [11], in experiment [12] and in experiment [16] was inactive.

In the case of `O=[N+]([O-])c1ccc(O)c([N+](=O)[O-])c1`, the result in [1], in experiment [2], in experiment [3], in experiment [4], in [5] and in experiment [6] was inactive. Further, the outcome in [7], in experiment [8], in experiment [10], in [11], in experiment [13] and in experiment [14] was inactive. Moreover, the outcome in [15], in experiment [16] and in experiment [17] was inactive. Further, the half-maximal activity concentration (AC50) is 29.8 µM (active) in [9] and 30.5 µM (active) in experiment [12].
